Results on eight molecules are retold here after PubChem BioAssay (NCI).

Structures are written as SMILES. The panel holds about 83,000 compounds, 20% with a hit somewhere; the sample as a whole holds those more often.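 Each cell line was grown in a 96-well plate and treated with one concentration of compound for 48 hours. Values below 10 were considered active.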 Unmarked numbers belong to inactive results. Calls of active or inactive are those of the source.

Among the test systems are NCI-H23 lung; NCI-H226 lung; NCI-H322M lung; HOP-62 NSCLC; NCI-H460 lung; HOP-92 NSCLC; NCI-H522 lung; A549/ATCC NSCLC; 786-0 renal; COLO 205 colon; DU-145 prostate; K-562 leukemia; MALME-3M melanoma; MDA-MB-231 breast; RXF 393 renal; SF-268 CNS; SF-295 CNS; SF-539 CNS; UACC-257 melanoma; M14 melanoma.
Common to all, as to assay: NCI-60 one-dose screen, 48 h (100 = growth as untreated, 0 = no growth, -100 = all killed)
Holding throughout (conditions): 10 µM unless noted

Consider `COc1cc(-c2nc3occn3c2-c2ccnc(NCCCNS(=O)(=O)c3ccccc3)n2)ccc1F`, for which the growth in the experiment with NCI-H23 lung is 45.6%; in the experiment on NCI-H226 lung, 18.4%; with NCI-H322M lung, 78.3%; in the experiment with HOP-62 NSCLC it was 73.9%; in the experiment with NCI-H460 lung it was 47.8%; in the experiment with HOP-92 NSCLC, 63.4%. In addition, the growth was 26.6% with NCI-H522 lung; 38% in the experiment with A549/ATCC NSCLC; 63.8% in the experiment with 786-0 renal; 28.8% in the experiment on COLO 205 colon; 52.5% with DU-145 prostate; 26.5% in the experiment on K-562 leukemia. For the same molecule, the growth with MALME-3M melanoma was 18.4%; with MDA-MB-231 breast, 45.1%; in the experiment on RXF 393 renal, 48.6%; with SF-268 CNS it was 52.8%; with SF-295 CNS, 46%; in the experiment with SF-539 CNS, 78.8%. For the same molecule, the growth is 41.4% in the experiment on UACC-257 melanoma and 17.2% in the experiment on M14 melanoma.

With `O=C(NCc1ccccc1O)c1cccc2ccccc12`, the growth in the experiment with NCI-H23 lung was 47.8%; in the experiment with NCI-H226 lung, 76.7%; in the experiment with NCI-H322M lung it was 95.9%; with HOP-62 NSCLC, 86.5%; in the experiment with NCI-H460 lung, 70.3%; in the experiment on HOP-92 NSCLC, -8.54% (active). Besides, the growth in the experiment with NCI-H522 lung is 65.8%; in the experiment on A549/ATCC NSCLC it was 87.4%; in the experiment on 786-0 renal, 72.7%; with COLO 205 colon it was 106%; with DU-145 prostate, 95.6%; with K-562 leukemia, 55.1%. Moreover, the growth with MALME-3M melanoma is 48.7%; with MDA-MB-231 breast it was 68.9%; with RXF 393 renal, 95.2%; in the experiment with SF-268 CNS it was 87.9%; with SF-295 CNS, 87.3%; with SF-539 CNS it was 63.5%. For the same molecule, the growth with UACC-257 melanoma is 75.5%; with M14 melanoma, 75.8%.

As for `CC(C)C[C@@H](C(=O)N[C@H](C(=O)OC1CCCC1)c1ccccc1)[C@H](O)C(=O)NO`, the growth in the experiment on NCI-H23 lung was 55.6%; in the experiment with NCI-H226 lung, 70.1%; in the experiment with NCI-H322M lung it was 69.2%; in the experiment on HOP-62 NSCLC, 26.9%; in the experiment with NCI-H460 lung, 92.4%; in the experiment on HOP-92 NSCLC, 65.7%. Moreover, the growth in the experiment on NCI-H522 lung is 41.1%; in the experiment with A549/ATCC NSCLC, 56%; with 786-0 renal, 67.8%; in the experiment with COLO 205 colon, 78.6%; in the experiment on DU-145 prostate, 68.3%; in the experiment with K-562 leukemia, 22.7%. The growth in the experiment with MALME-3M melanoma was 38.3%; in the experiment with MDA-MB-231 breast, 9.77% (active); in the experiment with RXF 393 renal, 7.55% (active); with SF-268 CNS, 88.9%; in the experiment on SF-295 CNS it was 60.8%; in the experiment with SF-539 CNS, 52.2%. Also, the growth in the experiment on UACC-257 melanoma is 36%; with M14 melanoma, 54.5%.

Consider `CC(=O)N(Cc1ccccc1)c1nc2ccc(O)c(CN(C)C)c2s1`, for which the growth is 96.7% in the experiment on NCI-H23 lung; 90.5% with NCI-H226 lung; 103% with NCI-H322M lung; 90.6% in the experiment with HOP-62 NSCLC; 100% with NCI-H460 lung; 37.6% in the experiment on HOP-92 NSCLC. The growth in the experiment on NCI-H522 lung is 90.2%; with A549/ATCC NSCLC it was 98.4%; in the experiment on 786-0 renal it was 97.6%; with COLO 205 colon, 116%; in the experiment with DU-145 prostate it was 108%; in the experiment on K-562 leukemia, 92.5%. The growth with MALME-3M melanoma is 98.1%; with MDA-MB-231 breast, 96%; in the experiment on RXF 393 renal it was 98.2%; in the experiment on SF-268 CNS, 94.6%; with SF-295 CNS, 92.6%; in the experiment on SF-539 CNS it was 97.2%. The growth in the experiment with UACC-257 melanoma is 102%; with M14 melanoma, 104%.

With `O=C(N=Nc1c(O)[nH]c2ccccc12)Nc1ccc(Cl)cc1`, the growth was 93% with NCI-H23 lung; 95.5% in the experiment on NCI-H226 lung; 75.3% in the experiment on NCI-H322M lung; 98.6% in the experiment with HOP-62 NSCLC; 91.3% in the experiment on NCI-H460 lung; 80% in the experiment on HOP-92 NSCLC. For the same molecule, the growth in the experiment on NCI-H522 lung is 89.8%; in the experiment with A549/ATCC NSCLC, 92.5%; in the experiment with 786-0 renal, 97.8%; with COLO 205 colon, 99.5%; with DU-145 prostate, 108%; in the experiment on K-562 leukemia, 81.5%. Further, the growth was 96.3% in the experiment with MALME-3M melanoma; 102% with MDA-MB-231 breast; 96.3% in the experiment on RXF 393 renal; 101% in the experiment with SF-268 CNS; 101% in the experiment on SF-295 CNS; 83.8% in the experiment on SF-539 CNS. For the same molecule, the growth in the experiment on UACC-257 melanoma is 95.8%; in the experiment with M14 melanoma, 95.3%.

For `COc1cc(C(=O)/C=C/c2c(-c3cccs3)nc3ccccn23)cc(OC)c1OC`, the growth is 14.1% in the experiment with NCI-H23 lung; 24.8% in the experiment with NCI-H226 lung; -2.37% (active) in the experiment with NCI-H322M lung; 16.3% in the experiment with HOP-62 NSCLC; -48.1% (active) in the experiment with NCI-H460 lung; -1.12% (active) in the experiment on HOP-92 NSCLC. Further, the growth in the experiment on NCI-H522 lung was 1.24% (active); with A549/ATCC NSCLC, 13.7%; in the experiment with 786-0 renal, 0.465% (active); with COLO 205 colon, 2.79% (active); in the experiment with DU-145 prostate it was 3.29% (active); in the experiment on K-562 leukemia, 25.7%. Besides, the growth in the experiment on MALME-3M melanoma was 33.9%; in the experiment on MDA-MB-231 breast, 24.7%; with RXF 393 renal it was 2.35% (active); with SF-268 CNS, 21%; in the experiment on SF-295 CNS, -29.7% (active); in the experiment on SF-539 CNS, -27% (active). Besides, the growth with UACC-257 melanoma was 29.9%; in the experiment on M14 melanoma it was 11.7%.

Take `COC(=O)c1nc(-c2ccccc2)oc1S(=O)(=O)N1CCC(C(N)=O)CC1`: the growth in the experiment on NCI-H23 lung is 90.4%; with NCI-H226 lung, 85.2%; in the experiment on NCI-H322M lung, 93.6%; in the experiment on HOP-62 NSCLC it was 104%; in the experiment on NCI-H460 lung it was 102%; in the experiment with HOP-92 NSCLC, 23.7%. For the same molecule, the growth is 0.81% (active) in the experiment with NCI-H522 lung; 98.8% in the experiment with A549/ATCC NSCLC; 51.9% in the experiment on 786-0 renal; 20.6% with COLO 205 colon; 55.1% in the experiment on DU-145 prostate; 14.8% in the experiment with K-562 leukemia. Further, the growth in the experiment with MALME-3M melanoma is 46.1%; in the experiment with MDA-MB-231 breast, 76%; in the experiment with RXF 393 renal, 47.4%; in the experiment with SF-268 CNS, 85.9%; in the experiment on SF-295 CNS, 107%; in the experiment on SF-539 CNS, 63.2%. In addition, the growth in the experiment on UACC-257 melanoma is 69.2%; in the experiment on M14 melanoma it was 48.1%.

In the case of `NC(=O)c1c(NC(=O)c2ccc(Cl)cc2)sc2c1CCC(=O)C2`, the growth with NCI-H23 lung was 51.6%; with NCI-H226 lung, 97.8%; in the experiment on NCI-H322M lung, 94%; in the experiment on HOP-62 NSCLC it was 106%; in the experiment with NCI-H460 lung, 100%; with HOP-92 NSCLC, 77.4%. The growth in the experiment with NCI-H522 lung is 7.79% (active); in the experiment with A549/ATCC NSCLC it was 98.5%; with 786-0 renal, 94.3%; with COLO 205 colon, 75.9%; with DU-145 prostate, 98.6%; in the experiment on K-562 leukemia, 13.9%. The growth in the experiment with MALME-3M melanoma was 92.7%; with MDA-MB-231 breast, 86.3%; in the experiment with RXF 393 renal it was 56.7%; with SF-268 CNS, 47.5%; in the experiment on SF-295 CNS, 96.2%; in the experiment with SF-539 CNS it was 43.2%. Further, the growth with UACC-257 melanoma was 91.6%; in the experiment on M14 melanoma, 51.5%.
